The values below come from PubChem BioAssay (NCI).

Each structure is given as a SMILES string. About 83,000 compounds went through this panel and 20% of them were active in at least one assay; those are over-represented in the sample as a whole.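 Single-dose data. Exposure time 48 hours. Values below 10 considered active.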 Values without a mark were called inactive. Active and inactive are the calls of the source.

This assay concerns OVCAR-4 ovarian. Put plainly: NCI-60 one-dose screen, 48 h (100 = growth as untreated, 0 = no growth, -100 = all killed). The conditions noted are these: 10 µM unless noted. On the procedure: Growth inhibition of the OVCAR-4 human tumor cell line is measured as a screen for anti-cancer activity. Cells are grown in 96 well plates and exposed to the test compound for 48 hours. Compounds are tested at a single concentration, which is 10^-5 M for most compounds. The reported endpoint is percent growth (GI% or GIPRCNT), where numbers from 0 - 100% represent growth inhibition, and numbers from -100% - 0 represent cell death. For example, a value of 40 represents 60% growth inhibition. A value of 0 means no net growth occurred over the course of the experiment. A value of -40 indicates 40% of cells at the beginning of the experiment died by the end of the experiment. A value of -100 means all cells are dead at the end of the experiment.
NCI-60 Human Tumor Cell Lines Screen was performed using the standard one-dose NCI protocol, which is described in more detail at https://dtp.cancer.gov/discovery_development/nci-60/default.htm.
Compounds with GIPRCNT values below 10 were considered active. Activity score was based on GIPRCNT using the following formula: […]
Score is 0 for GIPRCNT values of 100 or above, 50 for GIPRCNT values of 0, and 100 for GIPRCNT values of -100.
Turning to `CC1CCC(C(C)(C)[N+](C)(C)C)CC1` (stereo not given), the growth is 98.9%.
In the case of `O=C(O)C1CSC(c2ccccc2)N1` (stereo not given), the growth was 111%.
Take `CCNCC(C)(C)O`: the growth was 98.7%.
Turning to `O=C(Nc1ccc([N+](=O)[O-])cc1)C(=O)Nc1ccc([N+](=O)[O-])cc1`, the growth is 121%.
On to `CC(C)c1ccccc1NC(=O)N1CCC(C(C)C)CC1`, for which the growth is 96.7%.
For `Cc1ccc(OC(=O)c2ccccc2)cc1`, the growth is 114%.
Consider `CCOC(=O)Nc1nccs1`, for which the growth was 109%.
As to `Nc1ccc(F)c(Cl)c1F`, the growth was 112%.
On to `C=CCNC(=S)N/C=C(/C(=O)c1ccccc1)c1ccccc1`, for which the growth was 110%.
The value for `Nc1ccc2c(c1)Cc1cc(N)c(N)cc1-2` was 105%; that for `Oc1ccc(CCC2CCNc3ccccc32)cc1` (stereo not given) was 63.2%; that for `CN=S(=O)(OCCCCCOS(=O)(=NC)c1ccc(C)cc1)c1ccc(C)cc1` (stereo not given) was 82.8%.
The value for `Cc1ccc(S(=O)(=O)CCCl)cc1` was 107%; that for `Cc1c(Cl)cccc1N=C=S` was 87.4%.
For `Cc1ccc(C)c2c1CCC2=O`, the growth is 105%.
Take `Nc1cc(N)ncn1`: the growth is 99%.
For the molecule `CCN(CC)c1ccc2nc3ccc(N=Nc4ccc(N(C)C)cc4)cc3[n+](-c3ccccc3)c2c1`, the growth is -100% (active).
Take `Nc1ncc([N+](=O)[O-])cn1`: the growth was 106%.
In the case of `O=C1C=Cc2ccccc2/C1=C/c1[nH]c(=O)[nH]c1O`, the growth is 41%.
In the case of `Nc1cc(F)ccc1[N+](=O)[O-]`, the growth is 106%.
The value for `Cc1cc(C(=O)c2ccccc2)cc(C)c1O` was 86.8%; that for `O=[n+]1ccn([O-])c2ccccc21` was 106%.
The value for `COC(=O)c1ccccc1C(=O)c1c(C)cc(C)cc1C` was 99.9%.
Regarding `COc1cccc(C(=O)O)c1OC`, the growth is 95%.
The value for `NCC(O)C(O)C(O)C(O)CO` (stereo not given) was 103%; that for `CC(C)c1ncc([N+](=O)[O-])n1C` was 117%; that for `O=C(OCc1ccccc1)n1nnc2ccccc21` was 92.3%.
Turning to `C=C(c1ccc(N(C)C)cc1)c1ccc(N(C)C)cc1`, the growth was 48.9%.
As for `O=c1[nH]c(=O)c2cc(Cl)cc(Cl)c2[nH]1`, the growth is 101%.
Consider `CC(=O)/C(C)=N\OC(=O)Nc1ccccc1`, for which the growth is 97.7%.
Regarding `CCOC(=O)c1c[nH][nH]c1=O`, the growth was 101%.
Turning to `O=C1Nc2ccccc2/C1=C\c1ccccc1O`, the growth was 80.9%.
For `O=S(=O)(O)C(C(I)I)S(=O)(=O)O`, the growth is 107%.
In the case of `CC(=O)Nc1ccc(/C=C2\SC(=S)N(/C=C(\C(C)=O)C(N)=O)C2=O)cc1`, the growth was 99.4%.
Consider `O=C(CC(CC(=O)c1ccccc1)c1ccccn1)c1ccccc1`, for which the growth is 105%.
Turning to `CCOC(=O)c1ccc(NC(=O)Nc2nccs2)cc1`, the growth was 16.7%.
For the molecule `CC(CC(CCC(=O)O)(c1ccccc1)c1ccccc1)N(C)C` (stereo not given), the growth was 96.1%.
Regarding `CCCCCCCCCCCCCCCCCCSC(=N)N`, the growth was 76.1%.
As for `CC(=O)c1cccc(N(C)S(=O)(=O)c2ccc(C)cc2)c1`, the growth was 87.7%.
The value for `CC(=O)OC/C(C)=C\CC(C)COC(C)=O` (stereo not given) was 105%.
